Results filed as inconclusive are left out. Active and inactive are the calls of the source. Calls follow the shape of the dose curve; as a rule, active = well fitted curve in the direction sought with a large enough effect; inconclusive = small, poorly fitted or top-dose-only effect, or another doubt; inactive = no such curve, though single readings can be large; an effect the other way counts as inactive or inconclusive.
How the values were obtained:
[1] = tested on: NIH3T3; experiment: Cytotoxic Profiling of Annotated Libraries Using Quantitative High-Throughput Screening (AID 1296008); settings: Five cell lines viability, CellTiter-Glo ATP luminescence, 48-72 h; max response: stronger effect = lower value; also: nearly all actives have a fitted effect of over 60% in size
In short: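 Cells exposed to compounds for 48 or 72 hr at 37 degrees Celsius. Viability read as ATP-coupled luminescence with CellTiter-Glo after 10 min at room temperature.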

[2] = tested on: HEK293T; experiment: qHTS assay to identify novel small-molecules to repurpose for Merkel cell carcinoma treatment (AID 1296009); settings: MCC and control cell lines, CellTiter-Glo viability, 72 h; at 44.8 µM (top of the series) unless noted; also: nearly all actives have a fitted effect of over 60% in size; also: potency is read from the fitted curve at half-maximal effect
In short: (§1)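 CellTiter-Glo luminescence after 72 hr compound exposure at 37 degree celsius gave cell viability. Libraries NPC and MIPE were run as 8- and 11-point dose responses; RLUs normalized to DMSO (negative) and no-cell (cytotoxicity) controls.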

[3] = tested on: MCC-13; experiment: as above; settings: MCC and control cell lines, CellTiter-Glo viability, 72 h; series mostly up to 46 µM
In short: as §1

[4] = tested on: MCC-26; experiment: as above; settings: MCC and control cell lines, CellTiter-Glo viability, 72 h; series mostly up to 46 µM
In short: as §1

[5] = tested on: MKL-1; experiment: as above; settings: MCC and control cell lines, CellTiter-Glo viability, 72 h; series mostly up to 46 µM
In short: as §1

[6] = tested on: MKL-2; experiment: as above; settings: MCC and control cell lines, CellTiter-Glo viability, 72 h; series mostly up to 46 µM
In short: as §1

[7] = tested on: NIH3T3; experiment: as above; settings: MCC and control cell lines, CellTiter-Glo viability, 72 h; at 44.8 µM (top of the series) unless noted
In short: as §1

[8] = tested on: UISO; experiment: as above; settings: MCC and control cell lines, CellTiter-Glo viability, 72 h; series mostly up to 46 µM
In short: as §1

[9] = tested on: WaGa; experiment: as above; settings: MCC and control cell lines, CellTiter-Glo viability, 72 h; series mostly up to 46 µM
In short: as §1

[10] = tested on: C33A; experiment: Primary qHTS to identify gynecologic anti-cancer compounds using libraries of approved drugs and bioactive compounds (AID 1345084); settings: Gynecologic cancer cell panel viability, ATPlite luminescence, 48 h; series mostly up to 57.5 µM; also: nearly all actives have a fitted effect of over 55% in size; also: potency is read from the fitted curve at half-maximal effect
In short: (§2)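 48 h compound exposure at 37 C, 5% CO2; five-point qHTS. ATPlite luminescence readout of cell ATP.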

[11] = tested on: CAOV3; experiment: as above; settings: Gynecologic cancer cell panel viability, ATPlite luminescence, 48 h; series mostly up to 57.5 µM
In short: as §2

[12] = tested on: CASKI; experiment: as above; settings: Gynecologic cancer cell panel viability, ATPlite luminescence, 48 h; series mostly up to 57.5 µM
In short: as §2

[13] = tested on: Es-2; experiment: as above; settings: Gynecologic cancer cell panel viability, ATPlite luminescence, 48 h; series mostly up to 57.5 µM
In short: as §2

[14] = tested on: HeLa; experiment: as above; settings: Gynecologic cancer cell panel viability, ATPlite luminescence, 48 h; series mostly up to 57.5 µM
In short: as §2

[15] = tested on: Hek293T; experiment: as above; settings: Gynecologic cancer cell panel viability, ATPlite luminescence, 48 h, control line for the selectivity index; series mostly up to 57.5 µM
In short: as §2

[16] = tested on: JEG-3; experiment: as above; settings: Gynecologic cancer cell panel viability, ATPlite luminescence, 48 h; series mostly up to 57.5 µM
In short: as §2

[17] = tested on: OV90; experiment: as above; settings: Gynecologic cancer cell panel viability, ATPlite luminescence, 48 h; series mostly up to 57.5 µM
In short: as §2

[18] = tested on: PA-1; experiment: as above; settings: Gynecologic cancer cell panel viability, ATPlite luminescence, 48 h; series mostly up to 57.5 µM
In short: as §2

[19] = tested on: SKOV3; experiment: as above; settings: Gynecologic cancer cell panel viability, ATPlite luminescence, 48 h; series mostly up to 57.5 µM
In short: as §2

[20] = tested on: HACAT; experiment: qHTS assay to identify novel small-molecules to repurpose for Merkel cell carcinoma treatment (AID 1296009); settings: MCC and control cell lines, CellTiter-Glo viability, 72 h; at 44.8 µM (top of the series) unless noted; also: nearly all actives have a fitted effect of over 60% in size; also: potency is read from the fitted curve at half-maximal effect
In short: as §1
% is scaled to controls: 0 for no effect and ±100 for the full control effect.

O=C1NC(c2ccccc2)(c2ccccc2)C(=O)N1COP(=O)(O)O
inactive: outcome [1] | outcome [2] | Potency [3] | Potency [4] | Potency [5] | Potency [6] | outcome [7] | Potency [8] | Potency [9] | Potency [10] | Potency [11] | Potency [12] | Potency [13] | Potency [14] | Potency [15] | Potency [16] | Potency [17] | Potency [18] | Potency [19]

O=C(Nc1ccc(S(=O)(=O)N2CCOCC2)cc1)c1cc(Cl)ccc1NS(=O)(=O)c1ccc(Cl)s1
inactive: outcome [1] | outcome [2] | Potency [3] | Potency [4] | Potency [5] | Potency [6] | outcome [7] | Potency [8] | Potency [9] | Potency [11] | Potency [12] | Potency [13] | Potency [14] | Potency [15] | Potency [16] | Potency [17] | Potency [19]

Nc1cc(C(F)(F)F)ccc1S
active: Potency [6] 11.9 µM | Potency [8] 13.3 µM
inactive: outcome [1] | outcome [20] | outcome [7] | Potency [10] | Potency [11] | Potency [12] | Potency [13] | Potency [14] | Potency [15] | Potency [16] | Potency [17] | Potency [18] | Potency [19]

c1ccc2c(c1)CCc1ccccc1N2
active: Potency [19] 22.4 µM
inactive: outcome [1] | outcome [2] | Potency [3] | Potency [4] | Potency [5] | Potency [6] | outcome [7] | Potency [8] | Potency [9] | Potency [10] | Potency [11] | Potency [12] | Potency [13] | Potency [14] | Potency [15] | Potency [16] | Potency [17] | Potency [18]

C[C@@]12CCC[C@H]1[C@@H]1CC[C@H]3C[C@@H](O)CC[C@]3(C)[C@H]1CC2
inactive: max response [1] 0.76% | outcome [2] | Potency [3] | Potency [4] | Potency [5] | Potency [6] | Potency [8] | Potency [9] | Potency [10] | Potency [11] | Potency [12] | Potency [13] | Potency [14] | Potency [15] | Potency [16] | Potency [17] | Potency [18] | Potency [19]

CCCCOCCOC(=O)c1cccnc1
inactive: max response [1] -2.28% | outcome [2] | Potency [3] | Potency [4] | Potency [5] | Potency [6] | Potency [8] | Potency [9] | Potency [10] | Potency [11] | Potency [12] | Potency [13] | Potency [14] | Potency [15] | Potency [16] | Potency [17] | Potency [18] | Potency [19]

CCCCC(CC)COC(=O)c1ccccc1C(=O)O (centres undefined)
inactive: max response [1] -2.08% | outcome [2] inactive [at 92 µM] | Potency [3] | Potency [4] | Potency [5] | Potency [6] | Potency [8] | Potency [9] | Potency [10] | Potency [11] | Potency [12] | Potency [13] | Potency [14] | Potency [15] | Potency [16] | Potency [17] | Potency [18] | Potency [19]

CC(CCc1ccc2c(c1)OCO2)NN (centres undefined)
inactive: outcome [1] | outcome [2] | Potency [3] | Potency [4] | Potency [5] | Potency [6] | outcome [7] | Potency [8] | Potency [9] | Potency [10] | Potency [11] | Potency [12] | Potency [13] | Potency [14] | Potency [15] | Potency [16] | Potency [17] | Potency [18]

CC1CCCCN1CCCOC(=O)c1ccc(OC2CCCCC2)cc1 (centres undefined)
inactive: max response [1] -13.4% | outcome [20] | Potency [3] | Potency [4] | Potency [8] | Potency [10] | Potency [11] | Potency [12] | Potency [13] | Potency [14] | Potency [15] | Potency [16] | Potency [17] | Potency [18]

N[C@@H](Cn1ccc(=O)c(O)c1)C(=O)O
inactive: max response [1] 0.301% | outcome [20] inactive [at 4.96 µM] | activity change, negative = cytotoxicity [10] 19.3% [at 6.55 µM] | activity change, negative = cytotoxicity [11] 11.6% [at 6.55 µM] | activity change, negative = cytotoxicity [12] 1.33% [at 6.55 µM] | activity change, negative = cytotoxicity [13] 4.8% [at 6.55 µM] | activity change, negative = cytotoxicity [14] -0.102% [at 6.55 µM] | activity change, negative = cytotoxicity [15] -0.477% [at 6.55 µM] | activity change, negative = cytotoxicity [16] 1.6% [at 6.55 µM] | activity change, negative = cytotoxicity [17] 12.3% [at 6.55 µM] | activity change, negative = cytotoxicity [18] 16.1% [at 6.55 µM] | activity change, negative = cytotoxicity [19] 23.2% [at 6.55 µM]

Nc1ccc(C(=O)N2CC3CC(CN(Cc4ccccc4)C3)C2)cc1
inactive: outcome [1] | outcome [2] | Potency [3] | Potency [4] | Potency [5] | Potency [6] | outcome [7] | Potency [8] | Potency [9] | Potency [10] | Potency [11] | Potency [12] | Potency [13] | Potency [14] | Potency [15] | Potency [16] | Potency [18] | Potency [19]

Cc1ncc([N+](=O)[O-])n1C
inactive: max response [1] -19.7% | outcome [2] | Potency [3] | Potency [4] | Potency [5] | Potency [6] | Potency [8] | Potency [9] | Potency [10] | Potency [11] | Potency [12] | Potency [13] | Potency [14] | Potency [15] | Potency [16] | Potency [17] | Potency [18]

O=c1[nH]c(=O)n([C@H]2O[C@H](CO)[C@@H](O)[C@@H]2O)cc1/C=C\Br
inactive: max response [1] -0.191% | outcome [2] | Potency [3] | Potency [4] | Potency [5] | Potency [6] | Potency [8] | Potency [9] | Potency [10] | Potency [11] | Potency [12] | Potency [13] | Potency [14] | Potency [15] | Potency [16] | Potency [17] | Potency [18]

CCOC(=O)C(=O)CCc1ccccc1
inactive: max response [1] -3.41% | outcome [20] | Potency [4] | Potency [5] | Potency [6] | Potency [8] | Potency [9] | Potency [10] | Potency [11] | Potency [12] | Potency [13] | Potency [14] | Potency [15] | Potency [16] | Potency [17] | Potency [18] | Potency [19]

CC(=O)CC/C=C(\C)CC/C=C(\C)CC/C=C(\C)CCC=C(C)C
inactive: max response [1] -3.99% | outcome [2] | Potency [3] | Potency [4] | Potency [5] | Potency [6] | Potency [8] | Potency [9] | Potency [10] | Potency [11] | Potency [12] | Potency [13] | Potency [14] | Potency [15] | Potency [16] | Potency [17] | Potency [18] | Potency [19]

O=C(O)C(=O)Nc1cccc(-c2nn[nH]n2)c1
inactive: outcome [1] | outcome [2] | Potency [3] | Potency [4] | Potency [5] | Potency [6] | outcome [7] | Potency [8] | Potency [9] | Potency [10] | Potency [11] | Potency [12] | Potency [13] | Potency [14] | Potency [15] | Potency [16] | Potency [17] | Potency [18] | Potency [19]

— PubChem BioAssay (NCATS)
